Hits are enriched below; roughly 3.8% of the tested compounds scored in any of these assays.
ADAM10 inh: inhibits human ADAM10; hit rate 0.62% among 370,000; recombinant ADAM10, EDANS/DABCYL FRET peptide cleavage, 3 h; inhibition, % at 7 µM; O14672;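 active = inhibition above a per-campaign cutoff equal to the mean of compounds falling between control-based bounds plus 3 SD, cut at about 20% in these data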
FGF22 binding: FGF22 (human) thermal shift binding. hit rate 1.5% among 340,000. activity (Tm shift, normalised), % at 9.99 µM. recombinant FGF22 thermal shift, SYPRO orange fluorescence; percent of sucrose octasulfate shift, DMSO zero. Q9HCT0;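 active = mean Tm shift, scaled 0 neutral to 100 positive control, at about 1.3% or above, every replicate too, limit read from the data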
Target sequence (Q9HCT0 whole entry, looked up): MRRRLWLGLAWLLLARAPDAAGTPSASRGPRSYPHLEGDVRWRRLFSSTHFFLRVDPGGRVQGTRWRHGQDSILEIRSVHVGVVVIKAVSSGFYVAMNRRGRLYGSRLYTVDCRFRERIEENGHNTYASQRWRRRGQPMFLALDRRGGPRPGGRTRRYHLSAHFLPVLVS
KLK7 zymogen act: activators of human kallikrein-7 zymogen. P49862. purified proKLK7, EDANS-DABCYL substrate fluorescence; 100% is mature enzyme control, 0% vehicle. activation, % at 7 µM. hit rate 0.9% among 370,000. AID 652039;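 active = activation above the mean of all tested compounds plus 3 SD, computed per campaign excluding outliers beyond control limits, cut at about 13% in these data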
Target sequence (P49862 whole entry, looked up): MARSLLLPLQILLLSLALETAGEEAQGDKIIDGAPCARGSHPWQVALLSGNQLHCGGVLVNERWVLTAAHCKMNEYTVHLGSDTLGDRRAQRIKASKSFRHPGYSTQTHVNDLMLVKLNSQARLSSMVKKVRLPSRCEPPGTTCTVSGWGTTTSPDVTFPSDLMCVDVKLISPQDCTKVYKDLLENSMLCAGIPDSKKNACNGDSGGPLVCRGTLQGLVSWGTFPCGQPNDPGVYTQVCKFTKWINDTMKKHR
Ecoli rRNA inh: selective bacterial rRNA inhibition in E. coli; GFP signal change (wild-type ribosome), % (no concentration beside the values); E. coli WT GFP vs humanized-ribosome RFP mutants, fluorescence, 24 h; hits give low values; DMSO median 0, no signal -100; hit rate 1.6% among 350,000;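 active = significant combined selectivity score with lowered wild-type GFP, culture density cut under 30%, mutant RFP and density less affected; inactive = any of these conditions unmet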
ADAM17 inh: inhibitors of human ADAM17 | recombinant ADAM17, EDANS/DABCYL FRET peptide cleavage | inhibition, % at 6.95 µM | hit rate 0.83% among 370,000;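 active = inhibition above the mean of compounds lying between control limits plus 3 SD, set per campaign, cut at about 8.5% in these data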
Hits are given with their value; - = inactive; . = no result shown.

SMILES	ADAM10 inh	FGF22 binding	KLK7 zymogen act	Ecoli rRNA inh	ADAM17 inh
O=C(N/N=C/c1ccc(OC(F)F)cc1OC(F)F)c1cccc(S(=O)(=O)N2CCOCC2)c1	-	44.0	-	-	-
COc1cccc(CNC(=O)C[C@H]2C=C[C@@H](NS(=O)(=O)c3ccccc3OC)[C@@H](CO)O2)c1	.	.	.	-	.
C/C(=N\NC(=O)COc1ccccc1-c1ccccc1)c1ccccn1	-	-	-	-49	-
COc1ccc(-c2csc(Nc3ccc(C)cn3)n2)cc1	-	60.8	-	-	-
CCOC(=O)N1CCC(N(CCOC)C(=O)Nc2ccc(Cl)cc2)CC1	-	-	-	-16.2	-
COc1cccc(C(=O)Nc2ccc3c(c2)C(=O)N(C)C[C@H](OC)[C@H](C)CN(CCc2ccccc2)[C@H](C)CO3)c1	.	-	.	-	.
O=C(N/N=C/c1cccc(Oc2ccccc2)c1)c1ccccc1Br	-	-	-	-28	-
N#Cc1c(NC(=O)c2cccc(S(=O)(=O)Nc3ccc(C(=O)O)cc3)c2)sc2c1CCCC2	-	.	-	-24.2	-
COc1cc(OC)cc(C(=O)NC(=S)N2CCCCCC2)c1	-	-	-	-31	-
C/C(=N/OC(=O)C1CC1c1ccccc1)c1ccccc1 (stereo unspecified)	-	-	-	-20.9	-
O=C(Nc1ccc(Cl)cc1)Nc1csc([N+](=O)[O-])c1	-	-	-	-	-
CCCN(C)C[C@@H]1Oc2cc(C#CC3CCCC3)ccc2S(=O)(=O)N([C@@H](C)CO)C[C@@H]1C	.	-	.	-	.
CCOc1cc(N2CCOCC2)c(OCC)cc1NC(=S)NCCCOC	-	43.0	-	-	-
CCc1ccc(-c2cc(C(=O)N/N=C/c3ccco3)[nH]n2)cc1	-	43	-	-20	-
Fc1ccc(CN2CCN(C(c3ccccc3)c3ccccc3)CC2)cc1	-	-	-	-	-
COC(=O)C[C@@H]1CC[C@@H]2[C@H](COc3ccc(NS(=O)(=O)c4ccccc4Cl)cc3C(=O)N2C)O1	.	-	.	-	.
O=S(=O)(c1ccccc1)N1CCN=C1SCc1ccc(Cl)c(Cl)c1	-	.	-	.	-
CCc1ccccc1NC(=O)CCN1C(=O)C2C3CCC(C3)C2C1=O (stereo unspecified)	-	43.8	-	-	-
C/C=C/c1cnc2c(c1)C(=O)N([C@H](C)CO)C[C@H](C)[C@H](CN(C)C(=O)Cc1ccccc1)O2	.	-	.	-	.
COC(=O)N/N=C/c1cn(Cc2ccc(Cl)cc2Cl)c2ccccc12	-	-	-	-28	-
C[C@@H]1CN([C@@H](C)CO)C(=O)c2cc(/C=C/c3ccccc3)cnc2O[C@H]1CN(C)C(=O)C1CCCCC1	.	-	.	-	.
Cc1nn(C)c(Cl)c1CN1CCC(CO)(CCOc2ccccc2)CC1	-	44	-	-	-
CCn1c(SCC(=O)N(C)C2CCS(=O)(=O)C2)nnc1-c1ccccc1 (stereo unspecified)	-	43.5	-	-	-
COc1cccc(-c2cnc3c(c2)C(=O)N([C@H](C)CO)C[C@@H](C)[C@@H](CN(C)C(=O)Nc2c(C)noc2C)O3)c1	.	-	.	-	.
CN(C)C(=O)C(=O)c1c(-c2ccccc2)cc2ccccn12	-	.	-	.	-
SMILES	ADAM10 inh	FGF22 binding	KLK7 zymogen act	Ecoli rRNA inh	ADAM17 inh
Cc1ccc(-c2ccc3c(c2)O[C@@H](CN(C)Cc2ccccc2)[C@@H](C)CN([C@@H](C)CO)S3(=O)=O)cc1	.	-	.	-	.
CN(C)S(=O)(=O)c1ccc(NC(=O)CCNC(=O)c2ccc([N+](=O)[O-])cc2)cc1	-	43	-	-	-
CCN(CC)C(=O)COC(=O)c1ccc(C)c(NC(=O)c2ccco2)c1	-	-	-	-	-
COc1ccccc1Cc1nc(-c2ccncc2)no1	-	43.1	-	-	-
CN1c2ccc(C3=CCCCC3)cc2[C@@H]2[C@@H](CCN2C(=O)Nc2ccc(F)cc2)[C@@H]1CO	.	-	.	-	.
C[C@@H]1CN([C@@H](C)CO)C(=O)Cc2cc(NC(=O)Cc3ccccc3)ccc2O[C@@H]1CN(C)S(=O)(=O)c1ccc(F)cc1	.	-	.	-	.
COc1ccc(NC(=O)Nc2ccc3c(c2)CC(=O)N([C@H](C)CO)C[C@@H](C)[C@H](CN(C)S(=O)(=O)c2ccccc2)O3)cc1	.	-	.	-	.
O=C(Nc1cccc(S(=O)(=O)N2CCOCC2)c1)c1cnn2c(C(F)F)cc(-c3ccccc3)nc12	-	-	-	-	-
COc1ccc(NC(=O)N(C)C[C@@H]2OCCCC[C@@H](C)Oc3ccc(NC(=O)Nc4c(C)noc4C)cc3C(=O)N([C@@H](C)CO)C[C@H]2C)cc1	.	-	.	-	.
CNS(=O)(=O)c1ccc(NC(=O)c2cnn3c(C(F)F)cc(-c4ccccc4)nc23)cc1	-	43.0	-	-	-
O=Nc1c(-c2ccccc2)cc2ccccn12	-	43.1	-	-	-
CC(C)Cn1cnc2c(c1=N)C(c1ccccc1)C1=C(CC(C)(C)CC1=O)O2 (stereo unspecified)	-	-	-	-38	-
CC(=O)NCCc1nc2ccccc2n1CCOc1cccc(C)c1	-	-	-	-28.4	-
Cc1onc(-c2ccccc2)c1C(=O)NC(=S)NNC(=O)c1cc(-c2ccc(F)cc2)n[nH]1	-	-	-	-33	-
Cc1cc(Cl)ccc1C(O)c1ncc(-c2cccc(F)c2)[nH]1 (stereo unspecified)	-	-	-	-	-
O=C(c1cc2cc(F)ccc2[nH]1)N1CCN(Cc2ccc3c(c2)OCO3)CC1	-	-	-	-39.8	-
O=C(N/N=C/C(Br)=C/c1ccccc1)C(O)c1ccccc1 (stereo unspecified)	-	-	-	-27.4	-
Cc1nc2ccc(NC(=O)CCS(=O)(=O)c3ccccc3)cc2s1	-	-	-	-	-
COc1ccc2c(c1OC)C(=O)OC2Nc1nc(-c2cc3cc(Br)ccc3oc2=O)cs1 (stereo unspecified)	-	-	-	-26	-
COc1ccc(-c2cc3nnc(-c4ccccc4)nc3s2)cc1	-	.	-	.	-
Cc1onc(-c2ccccc2)c1C(=O)NNC(=S)NC(=O)c1ccc2c(c1)OCO2	-	-	-	-40	-
C/C=C/c1cnc2c(c1)C(=O)N([C@@H](C)CO)C[C@H](C)[C@@H](CN(C)S(=O)(=O)c1ccc(OC)cc1)O2	.	-	.	-	.
O=C(NCCc1c[nH]c2ccccc12)Nc1ccccc1	-	.	-	.	-
Cc1cc[n+](Cc2ccc([N+](=O)[O-])cc2)cc1	-	-	-	-	-
CC(=O)N(C)C[C@@H]1Oc2ccc(N(C)C)cc2C(=O)N(C)C[C@H]1C	.	.	.	-	.
O=C(N/N=C/c1ccncc1)C1CC1(c1ccccc1)c1ccccc1 (stereo unspecified)	-	-	-	-22	-
CCNc1nc(SCC(=O)Nc2ccc(Cl)c(Cl)c2)nc(N(C)C)n1	-	45	-	-	-

Screening results (PubChem BioAssay)
